In the library only some 1.2% were active in any assay of this set; here they are far more common.
Avidin fluor: green autofluorescence of compounds with avidin beads – biophysical, 488/530 nm, flow cytometry, artefact control, profiling panel; compound fluorescence 488/530 nm; stronger effect = higher value; fluorescence (KMESF) at 10 µM; 0.38% of 220,000 active; AID 1775, 2009; in the data active = fluorescence above about 47
RGS16-Gao HTS: modulators of RGS16 binding to Galphao, primary screen, biochemical, human proteins, multiplexed bead flow cytometry; binding response (% of control), % at 10 µM; Regulator of G-protein signaling 16 (Homo sapiens) + Guanine nucleotide-binding protein …; bead-based flow cytometry RGS16-Galphao binding, fluorescence; actives lie on both sides; 0.38% of 220,000 active;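 note: Galphao activated by GDP with aluminum fluoride before binding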
RGS7-Gao: RGS7-Galphao binding modulators, primary screen, biochemical, multiplexed bead flow cytometry; Guanine nucleotide-binding protein G(o) subunit alpha (Homo sapiens), P09471; actives lie on both sides; binding response (% of control), % at 10 µM; 0.35% of 220,000 active; in the data active = binding response below about 49% or above about 150%; inconclusive = no clear call, values can overlap the other calls; inactive = in between;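 note: fluorescent Galphao held in activated GDP-AlF4 state binding bead-coupled RGS7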
Target sequence (P09471 whole entry, looked up): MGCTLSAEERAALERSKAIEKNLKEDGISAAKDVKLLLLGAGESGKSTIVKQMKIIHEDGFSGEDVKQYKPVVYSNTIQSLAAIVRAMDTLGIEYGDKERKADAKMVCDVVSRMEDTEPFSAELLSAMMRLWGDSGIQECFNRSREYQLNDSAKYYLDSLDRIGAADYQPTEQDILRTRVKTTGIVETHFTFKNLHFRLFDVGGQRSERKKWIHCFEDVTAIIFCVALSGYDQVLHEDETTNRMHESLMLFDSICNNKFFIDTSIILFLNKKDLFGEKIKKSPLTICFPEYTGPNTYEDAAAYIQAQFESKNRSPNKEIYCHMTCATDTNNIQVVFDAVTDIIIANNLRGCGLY
RGS8-Gao: RGS8-Galphao binding modulators, primary screen, biochemical, multiplexed bead flow cytometry; response (percent of control binding), % at 10 µM; actives lie on both sides; 0.34% of 220,000 active; Guanine nucleotide-binding protein G(o) subunit alpha (Homo sapiens), P09471; in the data active = response below about 60% or above about 140%; inactive = in between;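 note: Galphao activated as the GDP aluminium fluoride complex binding bead-coupled RGS8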
RGS4-Gao reg: modulators of RGS4 binding to Galphao, primary screen, biochemical, multiplexed bead flow cytometry; actives lie on both sides; binding response (% of control), % at 10 µM; 0.33% of 220,000 active; AID 1415, 2008; in the data active = binding response below about 49% or above about 150%; inactive = in between;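 note: fluorescent Galphao activated with aluminum fluoride binding bead-coupled RGS4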
GSH fluor: compound fluorescence on glutathione beads, profiling panel, artefact control, biophysical, 488/530 nm, flow cytometry. fluorescence (KMESF) at 10 µM. GSH beads flow cytometry, compound fluorescence 488/530 nm; stronger effect = higher value. 0.25% of 190,000 active. AID 1776, 2009; in the data active = fluorescence above about 89;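 note: glutathione beads carrying GST-tagged Bcl family fusion proteins plus one bare bead set; values are compound well signal with DMSO vehicle wells as background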
RGS4-Gao HTS: modulators of RGS–Galpha-o binding, primary screen, biochemical, multiplexed beads, flow cytometry, RGS4/7/8/16/19. shares compounds with RGS16-Gao HTS. AID 1504, 2009. RGS4–Galpha-o binding response, % at 10 µM. 99% of 1,600 active. multiplexed bead flow cytometry;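 note: fluorescently labeled Galpha-o bound to GDP with aluminium fluoride binding biotinylated RGS beads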
Avidin counter: disruption of biotin probe capture by avidin, counter-screen for RGS protein interaction modulators, biochemical, flow cytometry, bead-based; inhibition, % at 10 µM; streptavidin beads, fluorescein-biotin binding; 1,700 tested, under 10 active; AID 1783, 2009; shares compounds with RGS16-Gao HTS;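 active = inhibition above 50%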;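 note: median green fluorescence of gated singlet beads compared with DMSO control wells; 0% = DMSO wells and 100% = complete loss of bead fluorescence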
RGS8-Gao single: RGS8-Galphao binding modulators, confirmation, biochemical, multiplexed bead flow cytometry, single concentration; AID 1836, 2009; shares compounds with RGS16-Gao HTS; bead-based flow cytometry RGS8-Galphao binding, fluorescence; actives lie on both sides; 3% of 1,700 active; binding response (% of control), % at 10 µM; in the data active = binding response below about 72% or above about 130%; inactive = in between;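 note: Galphao activated as GDP AlF4 complex before binding bead RGS8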
RGS7-Gao confirm: RGS7-Galphao binding modulators, confirmation, biochemical, multiplexed bead flow cytometry, single concentration. shares compounds with RGS16-Gao HTS. bead-based flow cytometry RGS7-Galphao binding; actives lie on both sides. response (percent of control binding), % at 10 µM. 7.8% of 1,700 active; in the data active = response below about 75% or above about 130%; inactive = in between;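 note: fluorescent Galphao activated with GDP and aluminum fluoride binding bead-coupled RGS7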
RGS16-Gao single: modulators of RGS16-Galphao protein binding, confirmation, biochemical, single concentration, multiplexed bead flow cytometry; shares compounds with RGS16-Gao HTS; bead-based flow cytometry; actives lie on both sides; response (% of control binding), % at 10 µM; 4% of 1,700 active; AID 1838, 2009; in the data active = response below about 74% or above about 130%; inactive = in between;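 note: Galphao activated as the GDP aluminium fluoride complex binding bead-coupled RGS16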
RGS4-Gao single: modulators of RGS4-Galphao protein binding, confirmation, biochemical, single concentration, multiplexed bead flow cytometry; shares compounds with RGS16-Gao HTS; actives lie on both sides; binding response (% of control), % at 10 µM; 4% of 1,700 active; in the data active = binding response below about 74% or above about 130%; inactive = in between
RGS19-Gao conf: regulators of RGS19-Galphao binding, confirmation, biochemical, single point, multiplexed bead flow cytometry; bead-based flow cytometry RGS19-Galphao binding; actives lie on both sides; 5% of 1,700 active; response (percent of control binding), % at 10 µM; shares compounds with RGS16-Gao HTS; in the data active = response below about 50% or above about 160%; inactive = in between;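 note: 100% = no compound control and 0% = blank background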
Target sequence (P09471 whole entry, looked up): as above
Target sequence (P49795 whole entry, looked up): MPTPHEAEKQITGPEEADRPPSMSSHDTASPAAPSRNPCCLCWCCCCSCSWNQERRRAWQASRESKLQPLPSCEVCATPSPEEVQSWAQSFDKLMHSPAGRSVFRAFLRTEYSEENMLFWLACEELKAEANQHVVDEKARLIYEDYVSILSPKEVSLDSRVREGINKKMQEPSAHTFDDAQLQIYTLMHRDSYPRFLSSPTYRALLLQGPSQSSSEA
* = called active by the depositor; ? = inconclusive; . = no result shown; [ ] = dose if it differs, or a comment. Unless noted, the rule behind the calls is not given here.

SMILES	Avidin fluor	RGS16-Gao HTS	RGS7-Gao	RGS8-Gao	RGS4-Gao reg	GSH fluor	RGS4-Gao HTS	Avidin counter	RGS8-Gao single	RGS7-Gao confirm	RGS16-Gao single	RGS4-Gao single	RGS19-Gao conf
COc1ccc(OCCNS(=O)(=O)c2ccc3oc4ccccc4c3c2)cc1	10	110	103	100	103	10	.	.	.	.	.	.	.
Cc1ccc(C)c(NC(=S)c2ccc3ccccc3n2)c1	-5	2.2*	8.0*	15*	19*	12	.	0	100	82	96	86	80
CCCCN(C)C(=O)Cn1cnc2sc(C)cc2c1=O	110*	114	155*[activator]	98	109	21	109*	.	.	.	.	.	.
CC(C)C(NS(=O)(=O)c1cccc2nsnc12)C(=O)Nc1nc2ccc(Cl)cc2s1 (configuration not stated)	9	103	104	101	100	20	.	.	.	.	.	.	.
COc1ccc(C(CNC(=O)Cc2c(F)cccc2Cl)N2CCCCC2)cc1 (configuration not stated)	10	103	104	101	101	17	.	.	.	.	.	.	.
CCOC(=O)c1ccc(NC(=O)c2ccc(CN3CCOCC3)cc2)cc1	23	104	104	104	107	10	.	.	.	.	.	.	.
COc1ccc(C(=S)N2CCC(C(N)=O)CC2)cc1Br	8	97	?	99	102	14	.	.	.	.	.	.	.
Nc1nc(N2CCN(C(c3ccccc3)c3ccccc3)CC2)n[nH]1	2	91	39*	57*	82	11	82*	3	100	88	95	94	86
COc1ccc(NC(=O)CC(C)=O)c(OC)c1	9	99	?	102	101	.	.	.	.	.	.	.	.
O=C(O)CSCC(=O)Nc1ccc(Br)c(C(F)(F)F)c1	-2	-12*	?	32*	-38*	.	.	-1	93	90	88	88	93
Cc1cc(C)c2[nH]c(O)c(N=NC3=NC(=O)CS3)c2c1	124*	270*[activator]	?	116	283*[activator]	.	.	0	100	95	100	97	120
COc1cc(CC(NC(C)=O)C(=O)NC2CCN(C(=O)c3cc(OC)c(OC)c(OC)c3)CC2)cc(OC)c1 (configuration not stated)	10	284	119	141*[activator]	110	11	110*	-1	102	105	103	104	102
Cc1ccc(S(=O)(=O)N2CCN(S(=O)(=O)c3ccc4c(c3)OCCO4)CC2)cc1	8	50	52	58*	55	24	55*	-2	100	103	104	105	105
Cc1ccc(C)c(N2CCN(C(=O)CN3C(=S)NC(C)(C)CC3C)CC2)c1 (configuration not stated)	9	100	?	101	100	16	.	.	.	.	.	.	.
Cc1cc(C(=O)CSc2nc3ccccc3c(=O)[nH]2)c(C)n1C	-1	11*	8.0*	10*	18*	24	.	0	104	102	104	102	98
CCN(CC)C(=O)CSc1nc(O)cc(=O)n1CC	156*	113	166*[activator]	97	126	14	126*	.	.	.	.	.	.
COc1ccccc1-c1cc(C(F)(F)F)nc(S(=O)(=O)CCCC(=O)NC(C)C)n1	19	95	102	100	90	5	.	.	.	.	.	.	.
Cn1c(=O)n(C)c2cc(/C=C3/SC(=O)N(CC(=O)N4CCOCC4)C3=O)ccc21	3	83	96	93	95	15	.	.	.	.	.	.	.
CC1CCc2nc(NC(=O)CN3CCN(c4ccccc4)CC3)sc2C1 (configuration not stated)	17	105	103	104	104	11	.	.	.	.	.	.	.
O=C(NCCCn1ccnc1)C(=O)Nc1ccccc1	12	105	98	100	95	13	.	.	.	.	.	.	.
CC(C)(C)NC(=O)NC(=O)CN1CCN(C(c2ccccc2)c2ccccc2)CC1	9	103	?	100	101	11	.	.	.	.	.	.	.
COc1ccc(-c2ccc(/C=C(\NC(=O)c3ccccc3)C(=O)N3CCOCC3)o2)cc1	10	102	98	104	100	54	.	.	.	.	.	.	.
CCC(=O)c1ccc(OCCn2cnc3ccccc32)cc1	13	98	?	98	101	17	.	.	.	.	.	.	.
Cc1ccc(NC(=O)CN(C)S(=O)(=O)c2cccc3cccnc23)cc1	4	130	64	74	100	20	.	.	.	.	.	.	.
COc1cc(CCC(=O)Nc2ccc(C)c(S(=O)(=O)N(C)C)c2)cc(OC)c1OC	15	102	104	101	104	9	.	.	.	.	.	.	.
CCN(CC)CCNC(=O)c1ccccn1	8	106	99	103	101	12	.	.	.	.	.	.	.
Cc1scc(C(=O)NNC(=S)NCC2CCCO2)c1-c1ccccc1 (configuration not stated)	1	22*	100	71	98	12	98*	2	92	89	90	90	99
